Assay outcomes: PubChem, National Center for Advancing Translational Sciences (NCATS)
Only some compounds are listed: those with a hit (about 6.1% of all), similar ones and a draw of the others.
D1 agonist = agonists of human D1 dopamine receptor. P21728. HEK293 T-REx D1 cells, calcium flux, agonist mode. activation, % at 2 µM. hit rate 1% among 360,000; in the data active = activation above about 30%
Target sequence (P21728 whole entry, looked up): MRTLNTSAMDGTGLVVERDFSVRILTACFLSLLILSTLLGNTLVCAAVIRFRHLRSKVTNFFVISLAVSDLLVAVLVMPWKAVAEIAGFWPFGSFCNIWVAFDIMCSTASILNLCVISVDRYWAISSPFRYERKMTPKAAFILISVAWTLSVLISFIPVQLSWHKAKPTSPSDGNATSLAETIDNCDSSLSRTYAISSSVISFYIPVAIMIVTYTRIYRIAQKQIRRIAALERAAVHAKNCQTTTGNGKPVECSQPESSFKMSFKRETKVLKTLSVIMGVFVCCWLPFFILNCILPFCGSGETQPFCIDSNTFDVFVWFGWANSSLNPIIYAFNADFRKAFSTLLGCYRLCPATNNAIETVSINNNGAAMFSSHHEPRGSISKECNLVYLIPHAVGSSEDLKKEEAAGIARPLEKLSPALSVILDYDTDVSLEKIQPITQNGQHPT
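Agonism was scored from calcium flux recorded over 180 s (1 read/s) after pintool compound addition, following a 10-cycle baseline. Cells were inducible force-coupled HEK293 TREx D1, plated overnight at 30 C and loaded with no-wash calcium dye.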
D1 PAM = human D1 dopamine receptor positive modulation; P21728; HEK293 TREx D1 cells, calcium flux, dopamine EC20 potentiation; potentiation, % at 10 µM; hit rate 0.036% among 360,000; AID 504651; in the data active = potentiation above about 30%
DRD3 agonist = activates the human D3 dopamine receptor. P35462. D3R DiscoveRx beta-arrestin cells, luminescence, 90 min. max activation, %. hit rate 0.58% among 410,000. AID 652048; in the data active = max activation above about 30%
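Agonist-mode cell screen: cells plated at 1500/well and incubated overnight at 37 °C, then exposed to library compounds for 90 min at 37 °C. Detection reagent was added for 30–60 min at room temperature, and luminescence was read.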
D3 antag = blocks the human D3 dopamine receptor | P35462 | D3R cells, DiscoveRx beta-arrestin luminescence, antagonist mode; active compounds read low | max response, negative = inhibition, % | hit rate 2.5% among 360,000 | AID 652054; in the data active = max response below about -50%; inconclusive = no clear call, values can overlap the other calls
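Cells plated overnight at 1500 cells/well, then exposed to library compounds with dopamine controls for 90 minutes at 37 degrees C. DiscoveRx reagent added for 30–60 minutes at room temperature; luminescence read, quantitative HTS format.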
D1 antagonist = antagonists of human D1 dopamine receptor. P21728. HEK293 TREx D1 cells, calcium flux, dopamine EC80; active compounds read low. activity change, negative = inhibition, % at 10 µM. hit rate 3.2% among 360,000. AID 504652; in the data active = activity change below about -30%
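Cells carrying a force-coupled, tetracycline-inducible human D1 receptor report calcium flux. Each well gets a 10 s baseline, compound with 180 s monitoring, then an EC80 dopamine stimulus with a second 180 s kinetic read.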
Large screens that a line does not name were inactive; ! = a repeat was not active.

Clc1cccc(CN2CCC(Cc3ccccc3)CC2)c1	D3 antag -78
CC(=O)N(CC#CCN(C(C)=O)c1ccccc1)c1ccccc1	none (no result: D1 agonist, D1 PAM, D1 antagonist)
COc1ccc(Cn2c(-c3ccc(OC)cc3)nc3ccccc32)cc1	none
C=C(C)c1cccc(C(C)(C)NC(=O)NC2CCN(Cc3ccccc3)CC2)c1	D3 antag -76.8
COc1ccccc1C1NC=C([N+](=O)[O-])C=C1[N+](=O)[O-] (centres undefined)	D3 antag -62
C[C@H](CO)N1C[C@H](C)[C@@H](CN(C)S(=O)(=O)c2cn(C)cn2)Oc2ccc(NS(=O)(=O)c3ccccc3)cc2C1=O	DRD3 agonist 35 (no result: D1 agonist, D1 PAM, D1 antagonist)
COc1ccccc1C(=O)NCC(=O)N=Nc1c(O)n(C(C)C)c2ccccc12	D3 antag -59
CC(=O)Nc1ccc(-c2ccnc3c2CC(C(=O)Nc2cccc(OC(F)(F)F)c2)O3)cc1 (centres undefined)	none (no result: D1 agonist, D1 PAM, D1 antagonist)
Cc1ccc(NC(=O)CCC(=O)NNC(=O)c2ccccc2Cl)c(C)c1	none
Cn1c(CN2CCOCC2)nc2cc(NC(=O)c3ccccc3[N+](=O)[O-])ccc21	none (no result: D3 antag)
Cn1c(=O)c(C(=O)CCl)c(N)n(CC2CC2)c1=O	DRD3 agonist 35
CN1CCN(CCn2c(=S)[nH]c3ccccc3c2=O)CC1	none
Cc1ccc(N2CC(NC(=O)c3ccccc3C(F)(F)F)CC2=O)cc1C (centres undefined)	none (no result: D3 antag, D1 antagonist)
CCCCNCCOCCOc1ccc(C)cc1Br	D3 antag -81
N#Cc1ccsc1NC(=O)CN1C(=O)NC2(CCCCC2)C1=O	none (no result: D1 agonist, D1 PAM, D1 antagonist)
CCOc1ccc(NC(=O)c2cc(S(=O)(=O)NC3CCCC3)ccc2F)cc1	none (no result: D3 antag)
O=C(NCc1ccco1)c1cccc2c1C(=O)N(C1CCCCC1)C2	none
COc1ccc(-c2ccc(C(C)=O)cc2)cc1[C@H]1[C@@H]2C=CCC[C@@]2(C)C(=O)N1Cc1ccccc1	D3 antag inconclusive
COc1ccc(NC(=O)c2cc(S(=O)(=O)N3CCCCC3)ccc2C)cc1S(=O)(=O)N1CCOCC1	D3 antag -52.0 (no result: D1 agonist, D1 PAM, D1 antagonist)
COc1ccc2c(c1)CC/C(=C\C=C\c1ccccc1OC)C2=O	none
CCn1cc(C(=O)OCC(=O)Nc2ccc(C)c(Cl)c2)c(=O)c2ccc(C)nc21	none (no result: D3 antag)
O=C(COc1ncnc2ccccc12)NCc1ccc2c(c1)OCO2	none
CCCC(=O)N1CCCC1(C)C(=O)Nc1ccc(-n2cccc2)cc1 (centres undefined)	none (no result: D1 agonist, D1 PAM, D1 antagonist)
O=C(NC1CCCCCC1)c1cc2c(Cl)nc3ccccc3c2s1	none (no result: D3 antag)
O=C(NCCN1CCOCC1)c1cccc(S(=O)(=O)N(Cc2ccccc2)c2ccccc2)c1	none
Cc1ccc(C(=O)CSC2=C(C#N)C(c3ccco3)C3=C(CCCC3=O)N2)cc1 (centres undefined)	D1 antagonist -37
CC(C)C[C@@H](CO)N(Cc1ccccc1)S(=O)(=O)N(Cc1ccccc1)[C@H](CO)CC(C)C	DRD3 agonist 48
CCCCCc1nnc(NC(=O)CN2C(=O)C3CCCCC3C2=O)s1 (centres undefined)	none
Nc1ccccc1N=Nc1ccccc1N	D3 antag inconclusive
O=S(=O)(c1ccc2c(c1)OCCO2)N1CCN(S(=O)(=O)c2cccc3cccnc23)CC1	none (no result: DRD3 agonist, D3 antag)
N#CCCCSc1nnnn1-c1cccc(Cl)c1	D1 antagonist -37
CC(CNC(=O)c1cc(-c2ccccc2)n[nH]1)c1ccccc1 (centres undefined)	D1 antagonist -51 (no result: D3 antag)
CCCNC(=O)C1(C)CCN(Cc2csc3ccccc23)C1 (centres undefined)	none (no result: D1 agonist, D1 PAM, D1 antagonist)
COCCOC(=O)C1=C(C)NC(=O)N(C(C)=O)C1c1ccc(Cl)cc1 (centres undefined)	D3 antag -102.5
O=C(O)CCCCCNC(=O)CCn1nnc2ccccc2c1=O	D3 antag -51.6
O=S(=O)(NCc1ccccc1)NCc1cccc(C(F)(F)F)c1	D1 antagonist -38
CCCCN(C)CCCNC(=O)c1cc(-c2cccnc2)nc2ccccc12	D1 antagonist -59.4!
CC(=O)Nc1ccc([N+](=O)[O-])cn1	D3 antag -53
CSc1ccccc1NC(=O)c1c(Br)cnn1C	D1 antagonist -32.7
NC(=O)C1CCN(C(=O)c2cc3n(n2)C(C(F)(F)F)CC(c2ccco2)N3)CC1 (centres undefined)	D1 antagonist -40
CC(C)NC(=O)[C@H](CSCc1ccccc1)N1Cc2ccccc2C1=O	none
O=C(CN1CCN(Cc2ccc(F)cc2Cl)S1(=O)=O)Nc1ccc(F)cc1	D1 agonist 48 (no result: D3 antag)
Cc1cc(C)cc(NC(=O)CN2CCc3ccccc3C2)c1	D3 antag -67
CN(C(=O)c1ccccc1C(=O)OCC(=O)NCc1ccccc1)C1CCCCC1	D1 antagonist -35.0
Cc1cccc(NC(=O)CCNS(=O)(=O)c2cccc3nonc23)c1	D1 antagonist -50!
CCOC(=O)/C=C/C(=O)Nc1ccccc1-c1ccccc1NC(=O)/C=C/C(=O)OCC	D3 antag -62
COCCCNC(=O)c1cc2c(=O)n3cccc(C)c3nc2s1	DRD3 agonist 32!, D1 antagonist -33!
COc1ccc(C2CC(c3cccc(C)c3)n3nc(N)nc3N2)cc1 (centres undefined)	D1 antagonist -31
C=C(C)[C@@H]1CCC2(C(=O)O)CC[C@]3(C)[C@H](CC[C@@H]4[C@@]5(C)CCC(=O)C(C)(C)[C@@H]5CC[C@]43C)[C@@H]12 (some centres undefined)	none
O=C(COc1ccc(Cl)cc1)Nc1cc(NC(=O)COc2ccc(Cl)cc2)cc(C(=O)O)c1	none
C/C(CCc1ccco1)=N\NC(=O)CNc1c(Br)cc(Br)cc1Br	D1 antagonist -44
COCCNC(=O)Cn1c(-c2cccs2)cc2cc(Cl)ccc21	none (no result: D3 antag)
O=C(Nc1ccccc1)c1ccc(Nc2c([N+](=O)[O-])cc([N+](=O)[O-])c3ccccc23)cc1	D3 antag -67.5
COc1ccc(CNC(=O)CN2C(=O)NC3(CCCc4sccc43)C2=O)cc1OC (centres undefined)	none
CCS(=O)(=O)n1nc(-c2ccco2)nc1NCc1ccc(C(C)C)cc1	none (no result: D3 antag)
Cc1ccc(C2CC(C(F)(F)F)n3nc(C(=O)NCc4c(C)nn(C)c4C)c(Cl)c3N2)cc1 (centres undefined)	DRD3 agonist 34.1
O=C(NCCc1csc(-c2cccnc2)n1)c1ccccc1	D1 antagonist -47.3!
CN(C(=O)c1cc(S(=O)(=O)N2CCc3ccccc32)cn1C)C1CCCCC1	D1 antagonist -54
C[C@H](NC(=O)c1nc[nH]c1C(=O)N[C@@H](Cc1ccccc1)C(=O)OCc1ccccc1)C(=O)OCc1ccccc1	D1 antagonist -31
Cc1ccc(C(=O)COC(=O)CCN2C(=O)C3C4C=CC(C5CC45)C3C2=O)cc1 (centres undefined)	none
COc1cc(OC)c2c(-c3ccccc3)cc(=O)oc2c1C(CCN1CCN(c2ccccc2)CC1)c1ccc(N(C)C)cc1 (centres undefined)	D3 antag -62.3, D1 antagonist -32.4
